Compounds without any hit were thinned out: in the full panel of roughly 79,000, 15% have a hit. A number with no mark means an inactive call. Active and inactive are the calls of the source. No stated cut-off is given here; in the data, active means growth inhibition above about 70%; inactive means the rest.
Key:
[1] = NCI Yeast Anticancer Drug Screen. Data for the rad50 strain (AID 155);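 further: 0% = growth of vehicle-only cultures of the same strain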; details: S. cerevisiae rad50 strain growth inhibition, active compounds read high
Summary of the method: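 Cells are treated with compound, grown, and their growth is then scored against vehicle-only cultures of the same repair-deficient yeast strain.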

[2] = NCI Yeast Anticancer Drug Screen. Data for the mec2-1 strain (AID 157); details: S. cerevisiae mec2-1 strain, active compounds read high
Summary of the method: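 Yeast mec2-1 mutant treated with compound. Readout: growth inhibition vs vehicle controls.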

[3] = NCI Yeast Anticancer Drug Screen. Data for the sgs1 mgt1 strain (AID 161);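 further: 0% = growth of cultures given vehicle only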; details: S. cerevisiae sgs1 mgt1 strain, active compounds read high
Summary of the method: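 Read-out: growth inhibition vs vehicle controls. Cells: mutant yeast strain deficient in DNA damage repair.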

[4] = NCI Yeast Anticancer Drug Screen. Data for the cln2 rad14 strain (AID 165);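 further: 0% = growth equal to vehicle treated cultures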; details: S. cerevisiae cln2 rad14 strain, active compounds read high
Summary of the method: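 cln2 rad14 yeast strain; compound exposure; growth inhibition read vs vehicle controls.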

[5] = NCI Yeast Anticancer Drug Screen. Data for the bub3 strain (AID 167); details: S. cerevisiae bub3 mutant strain, active compounds read high
Summary of the method: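 Part of a panel of yeast mutants defective in DNA damage repair or cell cycle regulation. Each strain is grown with compound, and inhibition is calculated relative to solvent-treated cultures.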

[6] = NCI Yeast Anticancer Drug Screen. Data for the mlh1 rad18 strain (AID 175); details: S. cerevisiae mlh1 rad18 strain growth inhibition, active compounds read high
Summary of the method: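 Yeast w/ defined DNA-repair lesions; compound exposure; growth vs vehicle controls → % inhibition.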

[7] = at 5.0 µM (retest, dose inferred, filed as 0.5)
[8] = at 50.0 µM (retest, dose inferred, filed as 5.0)

CCCc1cc(=O)oc2c3c(c4c(c12)OC(C)(C)CC4)O[C@H](C)[C@@H](C)[C@H]3O
growth inhibition [1, 7]: 8% | growth inhibition [1, 8]: 94% (active) | growth inhibition ([1]; at 50.0 µM): 83.5% (active) | growth inhibition [2, 7]: 17% | growth inhibition [2, 8]: 97% (active) | growth inhibition ([2]; at 50.0 µM): 90.5% (active) | growth inhibition [3, 7]: 14% | growth inhibition [3, 8]: 96% (active) | growth inhibition ([3]; at 50.0 µM): 89.2% (active) | growth inhibition [4, 7]: 18% | growth inhibition [4, 8]: 95% (active) | growth inhibition ([4]; at 50.0 µM): 88.7% (active) | growth inhibition [5, 7]: 23% | growth inhibition [5, 8]: 96% (active) | growth inhibition ([5]; at 50.0 µM): 86.8% (active) | growth inhibition [6, 7]: 10% | growth inhibition [6, 8]: 95% (active) | growth inhibition ([6]; at 50.0 µM): 86.5% (active)

COC(=O)[C@@H]1c2cc3c(c(O)c2[C@@H](OC2OC(C)C(OC)C(C)(OC)C2OC)C[C@]1(C)O)C(=O)c1c(O)cc2c(c1C3=O)O[C@H]1O[C@]2(C)[C@H](O)[C@@H](N(C)C)[C@@H]1O (some centres not stated)
growth inhibition [1, 7]: 61% | growth inhibition [1, 8]: 98% (active) | growth inhibition ([1]; at 50.0 µM): 90.8% (active) | growth inhibition [2, 7]: 45% | growth inhibition [2, 8]: 99% (active) | growth inhibition ([2]; at 50.0 µM): 93% (active) | growth inhibition [3, 7]: 35% | growth inhibition [3, 8]: 99% (active) | growth inhibition ([3]; at 50.0 µM): 92.3% (active) | growth inhibition [4, 7]: 33% | growth inhibition [4, 8]: 98% (active) | growth inhibition ([4]; at 50.0 µM): 90.6% (active) | growth inhibition [5, 7]: 60% | growth inhibition [5, 8]: 99% (active) | growth inhibition ([5]; at 50.0 µM): 91.2% (active) | growth inhibition [6, 7]: 79% (active) | growth inhibition [6, 8]: 98% (active) | growth inhibition ([6]; at 50.0 µM): 89.8% (active)

CC1=NN(C(=O)c2ccc(Cl)cc2)C(=O)C1N=Nc1ccc(S(=O)(=O)Nc2ncccn2)cc1 (configuration not stated)
growth inhibition [1, 7]: 61% | growth inhibition [1, 8]: 93% (active) | growth inhibition ([1]; at 50.0 µM): 55.7% | growth inhibition [2, 7]: 4% | growth inhibition [2, 8]: 51% | growth inhibition ([2]; at 50.0 µM): 13.2% | growth inhibition [3, 7]: 11% | growth inhibition [3, 8]: 8% | growth inhibition ([3]; at 50.0 µM): 10.8% | growth inhibition [4, 7]: -6% | growth inhibition [4, 8]: 2% | growth inhibition ([4]; at 50.0 µM): 19.4% | growth inhibition [5, 7]: -2% | growth inhibition [5, 8]: -8% | growth inhibition ([5]; at 50.0 µM): -6.7% | growth inhibition [6, 7]: 6% | growth inhibition [6, 8]: 20% | growth inhibition ([6]; at 50.0 µM): 17.4%

Cc1c2ccncc2cc2c3ccccc3n(C)c12
growth inhibition [1, 7]: -23% | growth inhibition [1, 8]: 97% (active) | growth inhibition ([1]; at 50.0 µM): 99% (active) | growth inhibition [2, 7]: -58% | growth inhibition [2, 8]: 97% (active) | growth inhibition ([2]; at 50.0 µM): 98.7% (active) | growth inhibition [3, 7]: -45% | growth inhibition [3, 8]: 97% (active) | growth inhibition ([3]; at 50.0 µM): 98.7% (active) | growth inhibition [4, 7]: -50% | growth inhibition [4, 8]: 98% (active) | growth inhibition ([4]; at 50.0 µM): 98.2% (active) | growth inhibition [5, 7]: -63% | growth inhibition [5, 8]: 98% (active) | growth inhibition ([5]; at 50.0 µM): 98.8% (active) | growth inhibition [6, 7]: -95% | growth inhibition [6, 8]: 97% (active) | growth inhibition ([6]; at 50.0 µM): 99.2% (active)

NC(=S)N/N=C\c1nccc2c(C(F)(F)C(F)(F)C(F)(F)F)cccc12
growth inhibition [1, 7]: 26% | growth inhibition [1, 8]: 61% | growth inhibition ([1]; at 50.0 µM): 57.9% | growth inhibition [2, 7]: 39% | growth inhibition [2, 8]: 69% | growth inhibition ([2]; at 50.0 µM): 74.5% (active) | growth inhibition [3, 7]: 39% | growth inhibition [3, 8]: 69% | growth inhibition ([3]; at 50.0 µM): 74% (active) | growth inhibition [4, 7]: 10% | growth inhibition [4, 8]: 62% | growth inhibition ([4]; at 50.0 µM): 69.6% | growth inhibition [5, 7]: 11% | growth inhibition [5, 8]: 81% (active) | growth inhibition ([5]; at 50.0 µM): 75.6% (active) | growth inhibition [6, 7]: 24% | growth inhibition [6, 8]: 69% | growth inhibition ([6]; at 50.0 µM): 73.3% (active)

Cc1cc([N+](=O)[O-])cc(Cl)c1O
growth inhibition [1, 7]: -21% | growth inhibition [1, 8]: 51% | growth inhibition ([1]; at 50.0 µM): 79.1% (active) | growth inhibition [2, 7]: -6% | growth inhibition [2, 8]: 79% (active) | growth inhibition ([2]; at 50.0 µM): 88.3% (active) | growth inhibition [3, 7]: -4% | growth inhibition [3, 8]: 87% (active) | growth inhibition ([3]; at 50.0 µM): 88% (active) | growth inhibition [4, 7]: 7% | growth inhibition [4, 8]: 69% | growth inhibition ([4]; at 50.0 µM): 85.2% (active) | growth inhibition [5, 7]: -21% | growth inhibition [5, 8]: 66% | growth inhibition ([5]; at 50.0 µM): 82.3% (active) | growth inhibition [6, 7]: -58% | growth inhibition [6, 8]: 64% | growth inhibition ([6]; at 50.0 µM): 80% (active)

CN(C(=S)c1ccccc1)c1ccccc1
growth inhibition [1, 7]: -166% | growth inhibition [1, 8]: -132% | growth inhibition ([1]; at 50.0 µM): 97.4% (active) | growth inhibition [2, 7]: -45% | growth inhibition [2, 8]: -56% | growth inhibition ([2]; at 50.0 µM): 82% (active) | growth inhibition [3, 7]: -63% | growth inhibition [3, 8]: -61% | growth inhibition ([3]; at 50.0 µM): 69.2% | growth inhibition [4, 7]: -61% | growth inhibition [4, 8]: -65% | growth inhibition ([4]; at 50.0 µM): 58.7% | growth inhibition [5, 7]: -81% | growth inhibition [5, 8]: -80% | growth inhibition ([5]; at 50.0 µM): 96.6% (active) | growth inhibition [6, 7]: -150% | growth inhibition [6, 8]: -131% | growth inhibition ([6]; at 50.0 µM): 91.7% (active)

Nc1c(/C=C/c2cc3cc(C4=NCCN4)ccc3o2)[nH]c2cc(C3=NCCN3)ccc12
growth inhibition [1, 7]: 13% | growth inhibition [1, 8]: 98% (active) | growth inhibition ([1]; at 50.0 µM): 97.5% (active) | growth inhibition [2, 7]: 22% | growth inhibition [2, 8]: 98% (active) | growth inhibition ([2]; at 50.0 µM): 98% (active) | growth inhibition [3, 7]: -2% | growth inhibition [3, 8]: 99% (active) | growth inhibition ([3]; at 50.0 µM): 98.2% (active) | growth inhibition [4, 7]: -22% | growth inhibition [4, 8]: 97% (active) | growth inhibition ([4]; at 50.0 µM): 97.4% (active) | growth inhibition [5, 7]: 7% | growth inhibition [5, 8]: 98% (active) | growth inhibition ([5]; at 50.0 µM): 97% (active) | growth inhibition [6, 7]: 13% | growth inhibition [6, 8]: 97% (active) | growth inhibition ([6]; at 50.0 µM): 97.8% (active)

CCCCCCC(=O)OCc1ccc(-c2ccccc2)cc1
growth inhibition [1, 7]: 97% (active) | growth inhibition [1, 8]: 99% (active) | growth inhibition ([1]; at 50.0 µM): 99% (active) | growth inhibition [2, 7]: 98% (active) | growth inhibition [2, 8]: 100% (active) | growth inhibition ([2]; at 50.0 µM): 99.4% (active) | growth inhibition [3, 7]: 95% (active) | growth inhibition [3, 8]: 100% (active) | growth inhibition ([3]; at 50.0 µM): 99.3% (active) | growth inhibition [4, 7]: 26% | growth inhibition [4, 8]: 94% (active) | growth inhibition ([4]; at 50.0 µM): 99% (active) | growth inhibition [5, 7]: 70% (active) | growth inhibition [5, 8]: 99% (active) | growth inhibition ([5]; at 50.0 µM): 99.2% (active) | growth inhibition [6, 7]: 99% (active) | growth inhibition [6, 8]: 99% (active) | growth inhibition ([6]; at 50.0 µM): 99.2% (active)
